From PubChem BioAssay (NCATS)
Values joined by “and” are separate entries in the source; they are usually repeats but may differ in a detail not shown here. Equal values may be shown once. Records with an inconclusive call do not appear. The list shows a part of the results. Entries that show only a call come without a potency. Active and inactive are the calls of the source. Unless noted, calls come from the whole dose curve; as a rule, active = well fitted curve in the direction sought with a large enough effect; inconclusive = small, poorly fitted or top-dose-only effect, or another doubt; inactive = no such curve, though single readings can be large; an effect the other way counts as inactive or inconclusive.

Key:
[1] = qHTS screen for small molecules that inhibit ELG1-dependent DNA repair: Hit Confirmation with MMS Viability (AID 624251); note: nearly all actives have a fitted effect of over 60% in size; note: potency is the fitted concentration of half-maximal effect
Outline: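 Reporter HEK293T cells (ELG1-luc) receive compounds about 5 hours after plating, alongside 10 µM MMS, and are scored for viability by CellTiter-Glo following 16 hours of treatment.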

[2] = biological target: Tumor susceptibility gene 101 protein (Homo sapiens) (UniProt Q99816); experiment: qHTS Assay for Iinhibitors of HIV-1 Budding by Blocking the Interaction of PTAP/TSG101: Hit Validation (AID 651600); note: nearly all actives have a fitted effect of over 70% in size; note: potency is the fitted concentration of half-maximal effect
Outline: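 Displacement of a FITC-labeled PTAP-motif peptide (50 nM) from the Tsg101 binding domain (10 uM) was monitored by fluorescence polarization after a 20 min room-temperature incubation.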

[3] = Cell Proliferation Assay against the TMD8 Cell Line (AID 651645); conditions: TMD8 DLBCL cell line proliferation/viability; at 46.1 µM (top of the series);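 note: cells exposed to compound for 48 h before reading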
Outline: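 Seed log-phase TMD8 cells in RPMI containing 5% FBS, add compounds at once, incubate 48 hours at 37C. Equilibrate to room temperature, add CellTiter-Glo, read luminescence after 15 minutes and express relative to DMSO and bortezomib controls.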

[4] = Cell Proliferation Assay against the HBL1 Cell Line (AID 651646); conditions: HBL1 DLBCL cells; at 46.1 µM (top of the series);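 note: cells exposed to compound for 48 h before reading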
Outline: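 500 log-phase HBL1 cells per well in phenol red-free RPMI with 5% FBS were treated with compounds for 48 h at 37 °C, 5% CO2. Viability was read by CellTiter-Glo luminescence, normalized to DMSO (100%) and 9.2 uM bortezomib final (0%).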

[5] = biological target: Tyrosine-protein kinase Yes (Homo sapiens) (UniProt P07947); experiment: qHTS for small molecule inhibitors of Yes1 kinase: Primary Screen (AID 686947); note: nearly all actives have a fitted effect of over 60% in size
Outline: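 Yes1 (4 nM) preincubated 20 min with compound, then 60 min room-temperature reaction with 0.1 mM ATP and 0.3 mg/mL poly(E4Y) in pH 7.5 Tris, 10 mM MgCl2. ADP measured by ADP-Glo luminescence, normalised to enzyme/no-enzyme controls.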

[6] = qHTS for small molecule inhibitors of Yes1 kinase: Counter Assay (AID 686950);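 note: no kinase present so only ADP-Glo detection of a fixed ADP amount is tested; luminescence from ADP-Glo reporting ADP in a fixed ATP and ADP mixture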
Outline: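 Enzyme-free ADP-Glo interference check: compounds were preincubated 20 min in buffer, then an ATP/ADP mix (0.08 mM ATP, 0.02 mM ADP final) was added for 60 min at room temperature before two-step ADP-Glo luminescence detection.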

[7] = qHTS assay for small molecule activators of the p53 signaling pathway (AID 651743; active = well fitted activation curve with a large enough effect in the signal ratio, not every such curve was filed as active; the % refers to the signal ratio); conditions: HCT-116 p53RE-bla, beta-lactamase FRET ratio, 16 h; activation: stronger effect = higher value
Outline: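 Cell-based beta-lactamase reporter (p53 response elements, HCT-116 background). After a 5-hour preincubation, cells received compound for 16 hours at 37 C; substrate development ran 2 hours at room temperature.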

[8] = qHTS assay for small molecule activators of the nuclear factor-kappa B (NF-kB) signaling pathway (AID 651749; active = well fitted activation curve with a large enough effect in the signal ratio; the % refers to the signal ratio); conditions: NF-kB-bla ME-180 cells, beta-lactamase FRET ratio, 16 h; activation: stronger effect = higher value
Outline: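 Screening used 2,000 ME-180 reporter cells per well exposed to pinned compound (23 nL) or DMSO; after 16 hr at 37C, beta-lactamase expression under NF-kB control was assessed through FRET.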

[9] = biological target: Peroxisome proliferator-activated receptor alpha (Homo sapiens) (UniProt Q07869); experiment: qHTS assay for small molecule agonists of the peroxisome proliferator-activated receptor alpha (PPARalpha) signaling pathway (AID 651778); conditions: PathHunter PPARalpha complementation, chemiluminescence, 6 h; max response: stronger effect = higher value
Outline: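 Cells plated at 2,000/well and held overnight at 37 C, 5% CO2, then compound added by pin tool for 6 hr; after PathHunter detection reagent and 60 min at room temperature, chemiluminescence from enzyme complementation was read.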

[10] = qHTS assay for small molecule agonists of the antioxidant response element (ARE) signaling pathway measured by Nrf2-dependant transcriptional activity (AID 720636; active = well fitted curve in the direction sought with a large enough effect in the repeat runs; an effect the other way counts as inactive or inconclusive;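 note: HepG2 cells with an ARE-driven luciferase reporter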)
Outline: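 Cells: ARE-luc HepG2 with Nrf2-responsive luciferase. Medium contained 1% dialyzed FBS. Compound exposure lasted 16 hr at 37 C and 5% CO2, followed by ONE-Glo luciferase detection.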

[11] = qHTS assay for small molecule agonists of the antioxidant response element (ARE) signaling pathway measured by Nrf2-dependant transcriptional activity - cell viability counter screen (AID 720653; active = well fitted curve in the direction sought with a large enough effect in the repeat runs; an effect the other way counts as inactive or inconclusive); conditions: ARE-bla HepG2 viability, CellTiter-Glo ATP luminescence, 16 h; max response: stronger effect = lower value
Outline: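 ARE-bla HepG2 cells (2,000/well) rested 5 hrs at 37C/5% CO2, then exposed to compounds in DMSO for 16 hrs. Viability was read in the same wells as intracellular ATP by luminescence, 30 min at room temperature after reagent addition.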

[12] = qHTS assay for cell viability of HEK293 cells (AID 743288); conditions: ATP luminescence (CellTiter-Glo), 18 h; max response: stronger effect = lower value; note: nearly all actives have a fitted effect of over 50% in size
Outline: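 The Tox21 protocol used parental HEK293 cells treated for 18 h at 37 C with compounds delivered by pintool; ATP-coupled luminescence after 30 min at room temperature gave viability.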

[13] = qHTS assay for environmental chemicals that activate the Aryl hydrocarbon Receptor (AhR) signaling pathway (AID 651777); conditions: 1A2-DRE human hepatoma cells, luciferase, 24 h; activation: stronger effect = higher value; note: nearly all actives have a fitted effect of over 15% in size
Outline: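 1A2-DRE human hepatoma reporter line; 1,200 cells/well; cmpd or DMSO 24 h, 37 C/5% CO2; One-Glo 30 min RT; luciferase lum.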

[14] = qHTS for Inhibitors of Ubiquitin-specific Protease USP2a Using CHOP2 as the Reporter: K633 Counterscreen (AID 652168)
Outline: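 Cell-free interference counterscreen without USP2a: compounds pinned into enzyme-free buffer (20 mM Tris pH 8, 2 mM beta-mercaptoethanol, 0.05% Chaps), then DiUb K48-4IQF substrate added (100 nM stock); fluorescence read kinetically, Ex 525/Em 598.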

[15] = biological target: Ubiquitin carboxyl-terminal hydrolase 2 (Homo sapiens) (UniProt O75604); experiment: qHTS for Inhibitors of Ubiquitin-specific Protease USP2a Using CHOP2 as the Reporter: K484 Substrate (AID 652173);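 note: cleavage of internally quenched K48 di-ubiquitin substrate measured as rising fluorescence over time; potency is the fitted concentration of half-maximal effect; nearly all actives have a fitted effect of over 70% in size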
Outline: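 USP2 (dispensed at 5 nM) was pinned with compounds, then DiUb K48 internally quenched fluorescent substrate (dispensed at 100 nM) was added. The buffer was 20 mM Tris pH 8, 2 mM beta-mercaptoethanol and 0.05% CHAPS. Cleavage was read kinetically as rising fluorescence, Ex 525/Em 598.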

Tumor susceptibility gene 101 protein (Homo sapiens), sequence (Q99816 whole entry, looked up, the tested form may be a part): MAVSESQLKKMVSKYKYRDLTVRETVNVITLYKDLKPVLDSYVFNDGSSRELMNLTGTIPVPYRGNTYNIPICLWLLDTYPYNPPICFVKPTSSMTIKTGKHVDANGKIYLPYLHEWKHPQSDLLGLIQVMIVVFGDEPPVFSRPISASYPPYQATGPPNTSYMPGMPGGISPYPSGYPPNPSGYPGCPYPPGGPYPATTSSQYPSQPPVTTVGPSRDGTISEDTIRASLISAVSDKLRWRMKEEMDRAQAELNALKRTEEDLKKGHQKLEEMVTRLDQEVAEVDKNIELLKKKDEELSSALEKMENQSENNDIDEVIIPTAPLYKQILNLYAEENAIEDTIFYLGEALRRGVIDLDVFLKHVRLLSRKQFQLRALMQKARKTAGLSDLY
Ubiquitin carboxyl-terminal hydrolase 2 (Homo sapiens), sequence (O75604 whole entry, looked up): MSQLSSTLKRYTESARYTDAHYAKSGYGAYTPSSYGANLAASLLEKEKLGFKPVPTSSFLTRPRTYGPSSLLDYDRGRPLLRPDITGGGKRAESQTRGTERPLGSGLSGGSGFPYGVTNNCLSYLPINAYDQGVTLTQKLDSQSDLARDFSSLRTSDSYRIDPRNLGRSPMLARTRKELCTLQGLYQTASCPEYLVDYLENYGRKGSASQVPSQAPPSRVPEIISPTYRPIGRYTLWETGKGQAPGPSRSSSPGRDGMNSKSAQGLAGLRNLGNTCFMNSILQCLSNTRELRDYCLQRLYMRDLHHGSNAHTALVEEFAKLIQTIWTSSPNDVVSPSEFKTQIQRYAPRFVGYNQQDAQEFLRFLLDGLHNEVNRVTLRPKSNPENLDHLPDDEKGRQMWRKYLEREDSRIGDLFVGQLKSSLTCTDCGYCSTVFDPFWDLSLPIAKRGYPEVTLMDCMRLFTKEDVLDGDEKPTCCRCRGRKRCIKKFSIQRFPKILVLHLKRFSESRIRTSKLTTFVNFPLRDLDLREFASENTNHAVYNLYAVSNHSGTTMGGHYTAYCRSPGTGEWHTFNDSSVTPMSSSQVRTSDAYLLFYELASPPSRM
Peroxisome proliferator-activated receptor alpha (Homo sapiens), sequence (Q07869 whole entry, looked up): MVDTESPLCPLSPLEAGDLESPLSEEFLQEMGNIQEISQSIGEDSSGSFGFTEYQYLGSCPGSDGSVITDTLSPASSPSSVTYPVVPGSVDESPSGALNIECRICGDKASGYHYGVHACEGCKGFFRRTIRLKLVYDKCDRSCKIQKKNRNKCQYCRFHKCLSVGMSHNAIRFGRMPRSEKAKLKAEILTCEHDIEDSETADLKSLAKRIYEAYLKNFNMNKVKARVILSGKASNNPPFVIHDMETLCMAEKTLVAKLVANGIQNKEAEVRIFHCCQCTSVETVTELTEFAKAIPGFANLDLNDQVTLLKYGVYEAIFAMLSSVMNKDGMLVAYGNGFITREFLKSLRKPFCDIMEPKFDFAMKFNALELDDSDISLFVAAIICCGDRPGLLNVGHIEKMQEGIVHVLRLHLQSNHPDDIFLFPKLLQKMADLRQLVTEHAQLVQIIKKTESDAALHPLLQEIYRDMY
Tyrosine-protein kinase Yes (Homo sapiens), sequence (P07947 whole entry, looked up): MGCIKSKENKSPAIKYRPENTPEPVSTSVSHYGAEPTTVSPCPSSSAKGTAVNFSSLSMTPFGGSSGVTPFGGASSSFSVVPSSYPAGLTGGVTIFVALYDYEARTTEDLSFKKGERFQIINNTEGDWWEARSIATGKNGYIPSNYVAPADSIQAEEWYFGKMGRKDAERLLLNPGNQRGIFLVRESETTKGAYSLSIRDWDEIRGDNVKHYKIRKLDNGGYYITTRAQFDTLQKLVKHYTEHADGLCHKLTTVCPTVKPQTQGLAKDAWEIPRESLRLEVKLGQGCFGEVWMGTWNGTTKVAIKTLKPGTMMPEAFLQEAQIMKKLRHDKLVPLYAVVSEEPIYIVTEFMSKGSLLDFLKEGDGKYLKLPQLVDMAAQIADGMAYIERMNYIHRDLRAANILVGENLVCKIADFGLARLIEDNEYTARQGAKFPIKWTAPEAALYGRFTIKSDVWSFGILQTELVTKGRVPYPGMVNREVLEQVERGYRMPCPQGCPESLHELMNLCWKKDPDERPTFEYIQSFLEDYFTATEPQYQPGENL

COc1ccc(S(=O)(=O)Nc2ccc3oc(C)c(C(C)=O)c3c2)cc1
Potency [1]: 3.97 µM (active)

CS(=O)(=O)c1ccc2nc(NC(=O)C3CCCCC3)sc2c1
Potency [1]: inactive

O=[N+]([O-])c1cc(Cl)cc(/C=N/n2cnnc2)c1O
Potency [2]: inactive

Cc1ccc(CNC(=O)C2CCCN(S(=O)(=O)c3c(C)[nH]c(=O)[nH]c3=O)C2)cc1 (stereo not drawn)
Potency [2]: inactive

CC1=CC(=C(C#N)c2nc3ccccc3s2)C=C(C)N1c1ccc(F)cc1
Potency [2]: 18.3 µM (active)

CCc1c(C)sc(NC(=O)c2ccccc2[N+](=O)[O-])c1C(N)=O
Potency [2]: inactive

CN1CCc2c(sc(NC(=O)CSc3ccc(F)cc3)c2-c2nc3ccccc3s2)C1
Potency [2]: inactive

CCc1cc(C(=O)OC)c(NC(=O)CC2Nc3cc(C)c(C)cc3NC2=O)s1 (stereo not drawn)
Potency [2]: inactive

NC(=O)c1ccccc1NCC(=O)c1ccc(F)cc1
Potency [2]: inactive

CC1CCc2cccc3c2N1c1cc(C#N)c(C#N)cc1O3 (stereo not drawn)
Potency [2]: inactive

O=C(OCCN1C(=O)c2cccc3c(N4CCOCC4)ccc(c23)C1=O)c1ccc(Cl)cc1
Potency [2]: 18.3 µM (active)

Cc1cc(C)c[n+](-c2[nH]c(=O)sc2/C=N/NC([S-])=Nc2ccccc2)c1
Potency [2]: 18.3 µM (active)

C/C(=N/NC(=O)c1ccncc1)c1cc2ccc(O)cc2oc1=O
Potency [2]: 14.6 µM (active)

O=C1NC(c2ccco2)Nc2sc3c(c21)CCN(Cc1ccccc1)C3 (stereo not drawn)
Potency [2]: inactive

Cc1ccccc1-n1c(SCc2c(C)noc2C)nnc1-c1cccnc1
Potency [2]: inactive

COc1ccc(C2C(C(=O)c3cccs3)=C(O)C(=O)N2c2nnc(C)s2)cc1OC (stereo not drawn)
Potency [2]: 6.51 µM (active)

CCN1CCN(Cc2ccc(NC(=O)Nc3ccccc3OC)cc2)CC1
Potency [2]: inactive

Cc1ccc(Nc2ccc([N+](=O)[O-])ccc2=O)cc1
Potency [2]: inactive

COc1ccc(OC)c(/C=C(\C#N)c2nc(-c3ccc(F)cc3)cs2)c1
Potency [2]: inactive

O=[N+]([O-])c1cc(Cl)cc(/C=N/NC(=S)Nc2ccc(S(=O)(=O)N3CCOCC3)cc2)c1O
Potency [2]: inactive

COc1ccc(C2=CC(c3ccco3)n3ncnc3N2)cc1 (stereo not drawn)
Potency [2]: inactive

COc1ccc(CCn2c(=N)c(S(=O)(=O)c3ccc(Cl)cc3)cc3c(=O)n4ccccc4nc32)cc1
Potency [2]: 6.51 µM (active)

CC(=O)Nc1ccc(N=Cc2c(O)ccc3ccccc23)cc1
Potency [2]: 29.1 µM (active)

Oc1c(C=Nc2ccccc2)sc2ccccc12
Potency [2]: inactive

O=[N+]([O-])c1ccc(-c2cn3nc(-c4ccccc4)c(-c4ccccc4)nc3n2)cc1
Potency [2]: inactive

CCCN1C(=O)/C(=C/C=C2\N(CC)c3ccccc3C2(C)C)SC1=S
Potency [2]: 29.1 µM (active)

CCn1c(/C=C/c2cc[n+](C)cc2)nc2ccccc21
Potency [2]: inactive

Cc1cc(=O)c2c([nH]1)c(C)cc1[nH]c(C)c(C)c12
Potency [2]: inactive

COc1ccc(CNS(=O)(=O)c2cc3c(cc2Cl)N(C(C)=O)CCO3)cc1
Potency [2]: inactive

CCOC(=O)C1CCCN(c2nc3ccccc3nc2C(C#N)C(=O)NCc2ccccc2)C1 (stereo not drawn)
Potency [2]: inactive

Cn1c(=O)c(Nc2ccc(Cl)cc2)c2c3c(cccc31)C(=O)c1ccccc1-2
Potency [2]: 10.3 µM (active)

N#Cc1c(SCC(=O)Nc2nc3ccc(Br)cc3s2)sc2c(O)cc(=O)[nH]c12
Potency [2]: inactive

COC(=O)CNc1c(-c2ccccc2)nc2ccc(Br)cn12
Potency [2]: inactive

COc1ccc2c(C=Nc3c(C)n(C)n(-c4ccccc4)c3=O)c(O)n(Cc3ccco3)c(=O)c2c1
Potency [2]: 29.1 µM (active)

CCN(CC)c1ccc2cc(NC(=O)CCC(=O)O)c(=O)oc2c1
Potency [2]: 18.3 µM (active)

O=C(NCc1ccco1)c1cccc2c1C(=O)c1ccc(N3CCC(Cc4ccccc4)CC3)cc1S2(=O)=O
Potency [2]: inactive

Cc1ccc(NC(=S)Nc2ccc3nc(-c4ccccn4)c(-c4ccccn4)nc3c2)cc1C
Potency [2]: inactive

O=[N+]([O-])c1cc(Cl)c2cccnc2c1O
Potency [2]: inactive

CCCN1CCN(S(=O)(=O)c2cn(C)nc2C)CC1
Potency [2]: inactive

Nc1nnnn1/N=C/c1cc(Cl)cc(Cl)c1O
Potency [2]: 18.3 µM (active)

CCCCCOc1ccc(/C=c2\sc3nc(=O)c(-c4ccccc4)nn3c2=O)cc1OC
Potency [2]: inactive

COc1cc(OC)c(N(C)C(=O)c2sc3nc4n(c(=O)c3c2C)CCCC4)cc1Cl
Potency [2]: inactive

CCN(CC)c1ccc(/C=C(/C#N)c2nc3ccc(C)cc3[nH]2)c(OC(C)C)c1
Potency [2]: inactive

C=C1C(=C/C=C2\CCC[C@]3(C)[C@@H]([C@H](C)/C=C/[C@H](C)C(C)C)CC[C@@H]23)C[C@@H](O)C[C@@H]1O
viability (% of control) [3]: -0.788%
viability, percent of control [4]: -0.446%
Potency [5]: inactive
outcome [6]: inactive

CCCCCCC(C)OC(=O)COc1nc(F)c(Cl)c(N)c1Cl (stereo not drawn)
activation [7]: -6.58% (inactive)
activation [8]: 3.49% (inactive)
max response [9]: 25.7% (inactive)
Potency [10]: inactive
max response [11]: 17% (inactive)
max response [12]: -29.6% (inactive)

CCCCCCCC1CCC(=O)O1 (stereo not drawn)
activation [7]: -2.71% (inactive)
activation [13]: 4.53% (inactive)
max response [11]: -3.73% (inactive)
max response [12]: -3.73% (inactive)

N#CSCSc1nc2ccccc2s1
max response [9]: -9.14% (inactive)
Potency [10]: inactive

O=S(=O)(Nc1nccs1)c1ccc(Nc2nc(-c3ccc(F)cc3)cs2)cc1
outcome [14]: inactive
Potency [15]: 3.06 µM (active) and 9.68 µM (active)

Cc1ccc(S(=O)(=O)Nc2cnccc2C(=O)Nc2nc(-c3ccc(Oc4ccccc4)cc3)cs2)cc1
outcome [14]: inactive
Potency [15]: 2.17 µM (active)
